What all share (test): protein binding microarray; high values mean tight binding
What all share (conditions): dsDNA, one strand shown

The target of test [1] is RELARELA (p65 homodimer) (Homo sapiens, UniProt Q04206 1-307).
Test [2] deals with p50p50 homodimer (Homo sapiens, UniProt P19838 7-356).
For test [3], the target named is T1, p52p52 homodimer (Homo sapiens, UniProt Q00653 4-332).
T1 sequence: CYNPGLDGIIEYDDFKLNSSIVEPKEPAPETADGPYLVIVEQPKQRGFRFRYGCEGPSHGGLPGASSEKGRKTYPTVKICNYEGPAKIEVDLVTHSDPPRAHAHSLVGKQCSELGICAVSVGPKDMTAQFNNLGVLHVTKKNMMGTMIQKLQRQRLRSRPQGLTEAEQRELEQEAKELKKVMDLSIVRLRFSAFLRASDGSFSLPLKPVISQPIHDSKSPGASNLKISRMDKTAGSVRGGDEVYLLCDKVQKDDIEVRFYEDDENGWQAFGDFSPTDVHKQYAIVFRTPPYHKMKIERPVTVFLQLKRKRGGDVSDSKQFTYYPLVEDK

For test [4], the target named is RELA (p65) subunit of heterodimer;p50 subunit (Homo sapiens;Homo sapiens, UniProt Q04206;P19838 1-307;7-356).
Test [5] addresses RELA (p65) subunit of heterodimer;p52 subunit (Homo sapiens;Homo sapiens, UniProt Q04206;Q00653 1-307;4-332).
Test [6] addresses RELB subunit;p50 subunit (Homo sapiens;Homo sapiens, UniProt Q01201;P19838 120-401;7-356).
Test [7] addresses T2, RELB subunit;p52 subunit (Homo sapiens;Homo sapiens, UniProt Q01201;Q00653 120-401;4-332).
T2 sequence 1: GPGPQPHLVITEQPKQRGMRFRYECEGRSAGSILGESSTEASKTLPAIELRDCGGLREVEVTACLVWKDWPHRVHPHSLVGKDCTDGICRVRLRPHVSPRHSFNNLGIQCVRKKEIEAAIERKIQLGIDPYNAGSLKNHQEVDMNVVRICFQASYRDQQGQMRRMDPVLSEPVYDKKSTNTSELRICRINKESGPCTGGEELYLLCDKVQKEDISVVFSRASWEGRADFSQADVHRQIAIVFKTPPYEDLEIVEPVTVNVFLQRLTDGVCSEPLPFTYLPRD
T2 sequence 2: T1 sequence

Test [8] addresses C-Rel subunit;p50 subunit (Homo sapiens;Homo sapiens, UniProt Q04864;P19838 1-285;7-356).
Test [9] concerns the target T3, C-Rel subunit;p52 subunit (Homo sapiens;Homo sapiens, UniProt Q04864;Q00653 1-285;4-332).
T3 sequence 1: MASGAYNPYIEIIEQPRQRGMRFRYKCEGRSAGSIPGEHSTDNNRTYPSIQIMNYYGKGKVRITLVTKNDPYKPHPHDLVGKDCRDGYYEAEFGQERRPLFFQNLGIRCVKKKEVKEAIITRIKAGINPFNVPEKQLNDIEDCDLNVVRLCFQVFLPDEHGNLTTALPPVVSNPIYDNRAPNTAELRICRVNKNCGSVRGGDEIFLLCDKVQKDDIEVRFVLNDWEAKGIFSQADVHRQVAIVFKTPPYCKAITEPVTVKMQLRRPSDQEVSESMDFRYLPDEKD
T3 sequence 2: T1 sequence

Among the data in publication PMC3218832 are binding signal values, retold here.

RELARELA (p65 homodimer), sequence (Q04206 1-307): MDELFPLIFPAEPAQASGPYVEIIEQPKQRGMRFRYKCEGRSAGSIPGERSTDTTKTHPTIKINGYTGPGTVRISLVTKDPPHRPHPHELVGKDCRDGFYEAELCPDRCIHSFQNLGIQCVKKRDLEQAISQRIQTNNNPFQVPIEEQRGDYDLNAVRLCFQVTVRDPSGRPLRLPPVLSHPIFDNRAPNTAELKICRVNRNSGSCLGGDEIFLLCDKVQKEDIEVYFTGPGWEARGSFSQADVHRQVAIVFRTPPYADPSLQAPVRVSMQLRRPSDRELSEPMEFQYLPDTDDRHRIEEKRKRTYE
RELA (p65) subunit of heterodimer;p50 subunit, sequence (Q04206 1-307, chain 1 of 2): as the sequence (Q04206 1-307) above
RELA (p65) subunit of heterodimer;p50 subunit, sequence (P19838 7-356, chain 2 of 2): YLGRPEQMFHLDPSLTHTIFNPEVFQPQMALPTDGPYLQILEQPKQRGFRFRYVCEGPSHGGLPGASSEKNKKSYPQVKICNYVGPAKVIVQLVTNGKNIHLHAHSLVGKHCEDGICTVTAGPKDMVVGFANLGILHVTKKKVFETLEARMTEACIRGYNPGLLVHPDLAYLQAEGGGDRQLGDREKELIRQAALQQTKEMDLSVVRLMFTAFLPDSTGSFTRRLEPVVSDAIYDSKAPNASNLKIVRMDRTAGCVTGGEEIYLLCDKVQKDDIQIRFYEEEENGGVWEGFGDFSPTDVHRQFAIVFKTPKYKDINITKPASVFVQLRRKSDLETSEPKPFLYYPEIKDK
p50p50 homodimer, sequence (P19838 7-356): as the sequence (P19838 7-356, chain 2 of 2) above

Consider GAAGATTTCCT, for which the binding signal in test [1] is 0.421 z-score; in test [2] it was -0.715 z-score; in test [3], -0.513 z-score; in test [4], -0.241 z-score; in [5], -0.568 z-score; in test [6], -0.764 z-score. Moreover, the figures for the binding signal in [7], in test [8] and in test [9] were -0.77 z-score, -0.169 z-score and -0.383 z-score, respectively.

Turning to CAGAAAATCCC, the binding signal is 1.82 z-score in test [1]; 0.978 z-score in test [2]; 1.18 z-score in test [3]; 0.992 z-score in [4]; 1.13 z-score in test [5]; 0.966 z-score in test [6]. The values for the binding signal in test [7], in test [8] and in test [9] were 1.04 z-score, 0.902 z-score and 1.19 z-score, respectively.

Consider AAAGTTACCCT, for which the binding signal is -0.188 z-score in test [1]; 0.663 z-score in [2]; 0.376 z-score in test [3]; 0.371 z-score in test [4]; 0.376 z-score in test [5]; 0.557 z-score in test [6]. Further, the binding signal amounted to 0.191 z-score in test [7], 0.279 z-score in test [8] and 0.216 z-score in test [9].

CAATGTTCCCT: the binding signal in [1] was 0.185 z-score; in test [2], 0.396 z-score; in test [3], 0.137 z-score; in [4], -0.019 z-score; in test [5], -0.0733 z-score; in [6], 0.0726 z-score. Besides, the binding signal in test [7] is 0.0791 z-score; in [8], 0.0457 z-score; in test [9], -0.175 z-score.

For CGATGTCTCCT, the binding signal in [1] is -0.49 z-score; in test [2] it was -1.36 z-score; in test [3] it was -0.736 z-score; in test [4] it was -0.843 z-score; in test [5], -0.849 z-score; in [6] it was -1.04 z-score. The values for the binding signal in [7], in test [8] and in test [9] were -0.858 z-score, -1.52 z-score and -0.895 z-score, respectively.

CAAAGAACCCT: the binding signal in test [1] is -0.87 z-score; in test [2], -0.409 z-score; in test [3] it was -0.354 z-score; in [4], -0.631 z-score; in [5] it was -0.614 z-score; in test [6], -0.682 z-score. Moreover, the values for the binding signal in test [7], in [8] and in test [9] were -0.58 z-score, -0.78 z-score and -0.544 z-score, respectively.

Consider GAGATCCTCCC, for which the binding signal was -0.414 z-score in [1]; -0.604 z-score in test [2]; -0.376 z-score in test [3]; -0.425 z-score in test [4]; -0.539 z-score in [5]; -0.422 z-score in test [6]. The binding signal was -0.686 z-score in [7], -0.717 z-score in test [8] and -0.442 z-score in test [9].

Consider GGAGGCGCCCC, for which the binding signal in [1] is -0.259 z-score; in test [2] it was -0.0933 z-score; in test [3], -0.0824 z-score; in test [4], -0.062 z-score; in test [5] it was 0.0158 z-score; in test [6], 0 z-score. The results for the binding signal in test [7], in test [8] and in test [9] were 0.214 z-score, -0.156 z-score and -0.0409 z-score, respectively.

Turning to AGAGACACCCC, the binding signal in [1] is -0.871 z-score; in test [2], -0.237 z-score; in test [3], -0.229 z-score; in test [4], -0.459 z-score; in test [5], -0.359 z-score; in [6], -0.257 z-score. In addition, the binding signal is 0.00668 z-score in test [7], -0.227 z-score in test [8] and -0.484 z-score in test [9].

Consider GGAAACCTCCT, for which the binding signal in test [1] is 0.339 z-score; in test [2], -1.26 z-score; in test [3] it was -0.526 z-score; in test [4], -0.425 z-score; in test [5], -0.573 z-score; in test [6], -1.02 z-score. For the same sequence, the binding signal was -0.75 z-score in test [7], -0.436 z-score in test [8] and -0.293 z-score in test [9].

In the case of CAAAAAGTCCC, the binding signal in test [1] is 2.29 z-score; in [2], 1.2 z-score; in [3], 2.38 z-score; in [4], 1.75 z-score; in [5] it was 1.58 z-score; in test [6] it was 2.23 z-score. Moreover, the binding signal in [7] came out at 1.75 z-score; in test [8] it was 1.53 z-score; in [9], 2.25 z-score.

For CAAAGGCTCCT, the binding signal in test [1] is -0.998 z-score; in test [2], -1.36 z-score; in test [3], -0.784 z-score; in test [4], -1.16 z-score; in [5], -1.16 z-score; in test [6], -1.21 z-score. Further, the binding signal in test [7] was -1.07 z-score; in test [8], -1.99 z-score; in [9], -1.13 z-score.

In the case of AGGGACGTCCT, the binding signal came out at 0.554 z-score in test [1]; 0.528 z-score in test [2]; 1.06 z-score in test [3]; 0.549 z-score in test [4]; 0.923 z-score in test [5]; 0.448 z-score in test [6]. In addition, the binding signal in test [7] came out at 0.709 z-score; in test [8] it was 0.177 z-score; in test [9], 0.67 z-score.

CGAATCATCCC: the binding signal in test [1] was -0.386 z-score; in [2], -0.966 z-score; in test [3] it was -0.352 z-score; in test [4] it was -0.734 z-score; in test [5], -0.619 z-score; in test [6], -0.644 z-score. Also, the binding signal is -0.752 z-score in test [7], -0.745 z-score in test [8] and -0.523 z-score in [9].

CGAGTGACCCT: the binding signal was -1.21 z-score in test [1]; -1.33 z-score in test [2]; -0.545 z-score in [3]; -0.827 z-score in test [4]; -0.906 z-score in [5]; -0.855 z-score in test [6]. Moreover, the values for the binding signal in [7], in test [8] and in test [9] were -0.722 z-score, -1.34 z-score and -0.744 z-score, respectively.
